Values joined by “and” are separate entries in the source; they are usually repeats but may differ in a detail not shown here. Equal entries are not always repeated. Inconclusive results are not listed. Where a call stands in place of a potency, no number is given. Active and inactive are the calls of the source. Calls come from the whole dose curve; as a rule, active = well fitted curve in the direction sought with a large enough effect; inconclusive = small, poorly fitted or top-dose-only effect, or another doubt; inactive = no such curve, though single readings can be large; an effect the other way counts as inactive or inconclusive.
Tests used:
[1] = qHTS of pediatric cancer cell lines to identify multiple opportunities for drug repurposing: Primary screen for NB-EBc1 cells (AID 1347095); note: potency is the fitted concentration of half-maximal effect
Method in brief: (§1)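 Cells plated at 500-1,000/well in growth medium, compounds added after 5 h. MIPE tested at 11 points (from 0.78 nM), NPC at 8 points (from 0.59 nM). CellTiter-Glo luminescence after 48 h; concentration-response curves from primary screen.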

[2] = qHTS of pediatric cancer cell lines to identify multiple opportunities for drug repurposing: Primary screen for U-2 OS cells (AID 1347096); note: nearly all actives have a fitted effect of over 50% in size
Method in brief: (§2)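 Cells (500-1,000/well) in growth media were settled 5 h at 37 degrees C, then given compounds for 48 h. Viability was read as CellTiter-Glo luminescence. Primary runs used MIPE at 11 points (0.78 nM-46 µM) and NPC at 8 points (0.59 nM-46 µM); follow-ups used 11 points.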

[3] = qHTS of pediatric cancer cell lines to identify multiple opportunities for drug repurposing: Primary screen for Saos-2 cells (AID 1347097); note: nearly all actives have a fitted effect of over 40% in size; note: potency is the fitted concentration of half-maximal effect
Method in brief: as §1

[4] = qHTS of pediatric cancer cell lines to identify multiple opportunities for drug repurposing: Primary screen for NB1643 cells (AID 1347099); note: nearly all actives have a fitted effect of over 50% in size; note: potency is the fitted concentration of half-maximal effect
Method in brief: as §1

[5] = qHTS of pediatric cancer cell lines to identify multiple opportunities for drug repurposing: Primary screen for LAN-5 cells (AID 1347100); note: potency is the fitted concentration of half-maximal effect
Method in brief: as §2

[6] = qHTS of pediatric cancer cell lines to identify multiple opportunities for drug repurposing: Primary screen for Rh18 cells (AID 1347102); note: nearly all actives have a fitted effect of over 65% in size
Method in brief: as §2

[7] = qHTS of pediatric cancer cell lines to identify multiple opportunities for drug repurposing: Primary screen for OHS-50 cells (AID 1347103); note: nearly all actives have a fitted effect of over 40% in size; note: potency is the fitted concentration of half-maximal effect
Method in brief: (§3)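 Cells (500-1,000/well) rested 5 h, then received compounds for 48 h; metabolically active cells were measured by CellTiter-Glo luminescence. Final concentrations spanned up to 46 µM (MIPE, 11-point) or 0.59 nM-46 µM (NPC, 8-point) in primary screens, 11-point in follow-ups.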

[8] = qHTS of pediatric cancer cell lines to identify multiple opportunities for drug repurposing: Primary screen for RD cells (AID 1347104); note: nearly all actives have a fitted effect of over 55% in size; note: potency is the fitted concentration of half-maximal effect
Method in brief: as §1

[9] = qHTS of pediatric cancer cell lines to identify multiple opportunities for drug repurposing: Primary screen for control Hh wild type fibroblast cells (AID 1347106);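 note: series mostly up to about 46 µM; a drop in luminescence marks cytotoxicity and a rise apparent proliferation; nearly all actives have a fitted effect of over 55% in size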
Method in brief: as §2

[10] = qHTS of pediatric cancer cell lines to identify multiple opportunities for drug repurposing: Primary screen for Rh30 cells (AID 1347107); note: series mostly up to about 46 µM; nearly all actives have a fitted effect of over 75% in size
Method in brief: as §2

[11] = qHTS of pediatric cancer cell lines to identify multiple opportunities for drug repurposing: Primary screen for Rh41 cells (AID 1347108);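 note: series mostly up to about 46 µM; luminescence drop marks cytotoxic hits; nearly all actives have a fitted effect of over 70% in size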
Method in brief: as §1

[12] = qHTS of pediatric cancer cell lines to identify multiple opportunities for drug repurposing: Primary screen for SK-N-SH cells (AID 1347098); note: nearly all actives have a fitted effect of over 65% in size; note: potency is the fitted concentration of half-maximal effect
Method in brief: as §3

[13] = qHTS of pediatric cancer cell lines to identify multiple opportunities for drug repurposing: Primary screen for BT-12 cells (AID 1347101); note: nearly all actives have a fitted effect of over 25% in size; note: potency is the fitted concentration of half-maximal effect
Method in brief: as §3

[14] = qHTS of pediatric cancer cell lines to identify multiple opportunities for drug repurposing: Primary screen for MG 63 (6-TG R) cells (AID 1347105); note: nearly all actives have a fitted effect of over 50% in size
Method in brief: as §1

[15] = qHTS of pediatric cancer cell lines to identify multiple opportunities for drug repurposing: Confirmatory screen for NB1643 cells (AID 1347109); note: nearly all actives have a fitted effect of over 45% in size; note: potency is the fitted concentration of half-maximal effect
Method in brief: as §2

[16] = qHTS of pediatric cancer cell lines to identify multiple opportunities for drug repurposing: Confirmatory screen for SK-N-MC cells (AID 1347111);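 note: potency is the fitted concentration of half-maximal effect; cells exposed to compound for 48 h before the readout; nearly all actives have a fitted effect of over 70% in size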
Method in brief: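 Metabolically active cells were quantified by ATP-dependent luminescence (CellTiter-Glo, 15 min at room temperature) following 48 h treatment. Cells had been plated at 500-1,000 per well and settled for 5 h beforehand.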

[17] = qHTS of pediatric cancer cell lines to identify multiple opportunities for drug repurposing: Confirmatory screen for BT-12 cells (AID 1347112); note: nearly all actives have a fitted effect of over 55% in size; note: potency is the fitted concentration of half-maximal effect
Method in brief: as §2

[18] = qHTS of pediatric cancer cell lines to identify multiple opportunities for drug repurposing: Confirmatory screen for A673 cells (AID 1347110);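 note: potency is the fitted concentration of half-maximal effect; cells exposed to compound for 48 h before the viability read; nearly all actives have a fitted effect of over 65% in size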
Method in brief: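 Concentration-response curves came straight from titrations: 11 points (0.78 nM to 46 µM) for MIPE and several concentrations (0.59 nM to 46 µM) for NPC in primary, 11 points in follow-up. Readout: ATP luminescence at 48 h.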

| SMILES | Potency [1] | Potency [2] | Potency [3] | Potency [4] | Potency [5] | Potency [6] | Potency [7] | Potency [8] | Potency [9] | outcome [10] | Potency [11] | Potency [12] | Potency [13] | Potency [14] | Potency [15] | Potency [16] | Potency [17] | Potency [18] |
| --- | --- | --- | --- | --- | --- | --- | --- | --- | --- | --- | --- | --- | --- | --- | --- | --- | --- | --- |
| O=c1[nH]cc(F)c(=O)[nH]1 | 9.44 µM (active) and 2.64 µM (active) | inactive | inactive | 5.26 µM (active) | 7.43 µM (active) | inactive | inactive | inactive | inactive | inactive | inactive |  |  |  |  |  |  |  |
| Cc1ccc(-c2cc(C(F)(F)F)nn2-c2ccc(S(N)(=O)=O)cc2)cc1 | inactive | inactive | 16.8 µM (active) | inactive | inactive | inactive |  |  | inactive | inactive |  | inactive | inactive | inactive |  |  |  |  |
| CCCNCC(O)COc1ccccc1C(=O)CCc1ccccc1 (configuration not stated) | inactive | inactive | inactive | inactive |  |  |  | 33.2 µM (active) | inactive | inactive | inactive | 21.7 µM (active) |  | inactive |  |  |  |  |
| CC(C)(Oc1ccc(C2CC2(Cl)Cl)cc1)C(=O)O (configuration not stated) |  | inactive | inactive | inactive |  | inactive | inactive | inactive | inactive | inactive | inactive |  | inactive | inactive |  |  |  |  |
| CC1(CN2CCC(n3c(=O)[nH]c4ccccc43)CC2)OCc2ccccc2-n2cccc21 (configuration not stated) |  | inactive | inactive | inactive | inactive | inactive |  |  | inactive | inactive |  | 24.4 µM (active) | inactive |  |  |  |  |  |
| CC(C)NCC(O)c1ccc(O)c(O)c1 (configuration not stated) |  | inactive |  |  |  |  | inactive |  | inactive | inactive |  | inactive | inactive |  | inactive | 2.33 µM (active) | 4.14 µM (active) |  |
| CCC1(c2ccccc2)C(=O)NCNC1=O | inactive | inactive | inactive |  | inactive | inactive | inactive |  | inactive | inactive | inactive |  | inactive |  |  |  | inactive |  |
| COc1cc2nc(N3CCN(C(=O)c4ccco4)CC3)nc(N)c2cc1OC | inactive |  |  | 26.4 µM (active) | 14.8 µM (active) |  |  | 29.6 µM (active) | inactive | inactive | inactive | 27.1 µM (active) | 9.53 µM (active) | inactive |  |  |  |  |
| Cc1cc(C(C)(C)C)cc(C)c1CC1=NCCN1 | inactive | inactive | inactive | inactive | inactive | inactive |  |  | inactive | inactive | inactive | inactive | inactive |  |  |  |  |  |
| Cn1c(=O)c2c(ncn2C)n(C)c1=O | inactive | inactive | inactive | inactive | inactive | inactive | inactive | inactive | inactive | inactive | inactive | inactive | inactive |  |  |  |  |  |
| Cn1cnc2c1c(=O)[nH]c(=O)n2C |  |  |  | inactive |  |  |  |  | inactive | inactive |  | inactive |  |  |  |  |  |  |
| Nc1nc2c(ncn2COC(CO)CO)c(=O)[nH]1 | inactive | inactive |  | inactive | inactive | inactive |  | inactive | inactive | inactive |  | inactive |  |  |  |  |  |  |
| COC(=O)Nc1nc2ccc(C(=O)c3cccs3)cc2[nH]1 | 1 nM (active) and 84.1 nM (active) |  | 4.7 nM (active) and 94.4 nM (active) |  | 3.3 nM (active) and 119 nM (active) | inactive | 8.6 nM (active) and 309 nM (active) |  | inactive | inactive |  | inactive | 19.3 nM (active) and 347 nM (active) |  | 0.522 µM (active) | 0.147 µM (active) | 0.522 µM (active) | 0.147 µM (active) |
